This passage reports growth inhibition results from PubChem BioAssay (NCI).

Assay [1] can be described thus: NCI Yeast Anticancer Drug Screen. Data for the rad50 strain (AID 155).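 Also: 0% = growth of vehicle-only cultures of the same strain.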 The settings on record: S. cerevisiae rad50 strain growth inhibition; at 50.0 µM; stronger effect = higher value. In a few lines:
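Growth of the mutant yeast was measured after compound exposure and referenced to vehicle-treated cultures.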

Assay [2] can be described thus: NCI Yeast Anticancer Drug Screen. Data for the mec2-1 strain (AID 157). The settings on record: S. cerevisiae mec2-1 strain, at 50.0 µM, stronger effect = higher value. In a few lines: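 Cells of the genetically defined mec2-1 yeast strain are incubated with test compound. Inhibition of growth is calculated against vehicle-treated controls.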
Assay [3] can be described thus: NCI Yeast Anticancer Drug Screen. Data for the cln2 rad14 strain (AID 165).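 Also: 0% = growth equal to vehicle treated cultures.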 The note with it: S. cerevisiae cln2 rad14 strain, at 50.0 µM, stronger effect = higher value. In a few lines: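 The screen exposed genetically defined yeast (cln2 rad14) to test compounds and scored growth inhibition relative to vehicle-treated controls.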
The nature of assay [4]: NCI Yeast Anticancer Drug Screen. Data for the bub3 strain (AID 167). The settings on record: S. cerevisiae bub3 mutant strain, at 50.0 µM, stronger effect = higher value. In a few lines:
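Whole-cell yeast assay. The mutant strain was incubated with compounds, and growth inhibition was determined by comparison with vehicle-treated cells.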

The nature of assay [5]: NCI Yeast Anticancer Drug Screen. Data for the mlh1 rad18 strain (AID 175). The note with it: S. cerevisiae mlh1 rad18 strain growth inhibition; at 50.0 µM; stronger effect = higher value. In short, it runs like this:
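Compound-treated yeast growth, normalised to vehicle controls. Strain bears defined DNA repair mutations.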

Assay [6] in a line: NCI Yeast Anticancer Drug Screen. Data for the sgs1 mgt1 strain (AID 161).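 Also: 0% = growth of cultures given vehicle only.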 The note with it: S. cerevisiae sgs1 mgt1 strain, at 50.0 µM, stronger effect = higher value. In a few lines:
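Test agents were incubated with a DNA-repair-mutant yeast strain. Growth was then read and compared against vehicle-treated controls.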

The panel holds about 79,000 compounds, 15% with a hit somewhere; the sample as a whole holds those more often. Unmarked numbers belong to inactive results. Activity calls are given as the source filed them. Rule as the data show it: active = growth inhibition above about 70%; inactive = the rest.

Turning to `NC(C/C=C/P(=O)(O)O)C(=O)O` (stereo unspecified), the growth inhibition in assay [1] is -20.4%; in assay [2], -17.1%; in assay [3], 13.2%; in assay [4], 19.9%; in assay [5], -33%.

Turning to `O=C(O)CCCO`, the growth inhibition was -13.8% in assay [1]; -20.3% in assay [2]; 3.3% in assay [3]; 1.45% in assay [4]; -10.4% in assay [5].

For `CC12CCC3C(CCC4=CC(O)CCC43C=O)C1(O)CCC2c1ccc(=O)oc1` (stereo unspecified), the growth inhibition in assay [1] was 7.15%; in assay [2], -35%; in assay [3], 15.2%; in assay [4] it was -11.2%; in assay [5] it was 5.05%.

In the case of `CC(C(=O)c1ccccc1)N(C)C` (stereo unspecified), the growth inhibition was 2.15% in assay [1]; -6.85% in assay [2]; -4.2% in assay [6]; -19.7% in assay [4]; 5.5% in assay [5].

On to `CC1=C(C)C(=O)O[C@@H]([C@](C)(O)[C@]2(O)CC[C@@]3(O)[C@@H]4C[C@H](O)[C@]5(O)[C@@H](O)C=CC(=O)[C@]5(C)[C@H]4CC[C@]23C)C1`, for which the growth inhibition in assay [1] was 21.9%; in assay [2], 11.2%; in assay [3] it was 23.2%; in assay [4], 9.5%; in assay [5], -52.8%.

Turning to `O=NN(c1ccccc1)c1ccccc1`, the growth inhibition in assay [1] is 12.2%; in assay [2], 9.8%; in assay [3] it was -22.3%; in assay [4], -10.1%; in assay [5] it was 34.5%.

As for `O=C(CCBr)Nc1ccc(Cl)cc1C(=O)c1ccccc1`, the growth inhibition in assay [6] is 10.2%.

For `C/C=C/C(=O)[O-].C/C=C/C(=O)[O-].N.N.N.N.[Co+3].[O-][Cl+3]([O-])([O-])[O-]`, the growth inhibition in assay [6] was -7.2%.

On to `NP(=O)(Oc1cccc2c(OP(N)(=O)N(CCCl)CCCl)cccc12)N(CCCl)CCCl` (stereo unspecified), for which the growth inhibition in assay [1] was 6.95%; in assay [6], 8.1%; in assay [3], -29.7%; in assay [4] it was -3.25%; in assay [5], 16.9%.

As to `NC(CCSCCF)C(=O)O` (stereo unspecified), the growth inhibition is 8.6% in assay [2], 12.8% in assay [6], -2.65% in assay [3] and 24.4% in assay [4].

As to `CNC(=O)N1CN(c2ccccc2)C2(CCN(CCCC3(c4ccc(F)cc4)OCCO3)CC2)C1=O`, the growth inhibition in assay [1] is -16%; in assay [6], -4.4%; in assay [3], -8.8%; in assay [4] it was 8.3%; in assay [5], 1.05%.

For `CCCCCCCCCCC(O)[C@H]1CCC(C2CC[C@H]([C@H](O)CCCCCCCCCCC(O)CC3=CC(C)OC3=O)O2)O1` (stereo partly specified), the growth inhibition was 2.15% in assay [1]; -13.3% in assay [6]; -10.7% in assay [3]; 0.85% in assay [4]; 5.2% in assay [5].

With `CCCCOP(=O)(O)OCCCC.[V]`, the growth inhibition in assay [1] was -0.55%; in assay [6], -1.55%; in assay [3], -17.1%; in assay [4], -10.9%; in assay [5] it was 0.65%.

For the molecule `Cc1ccc(S(=O)(=O)OCCN2CC2)cc1`, the growth inhibition in assay [1] was -12%; in assay [6] it was -13.6%; in assay [3], -23.2%; in assay [4], -17.4%; in assay [5], -12.7%.

As for `CCC(Cl)COP(=O)(OCC(Cl)CC)C(CC)OP(=S)(OCC(Cl)CC)OCC(Cl)CC` (stereo unspecified), the growth inhibition in assay [1] was 16.6%; in assay [6], 65.7%; in assay [3], 94.8% (active); in assay [4], 57.5%; in assay [5], 20.9%.

Consider `O=C1C=CC2(C=C1)CCN=c1c(O)c3c(c(O)c12)=NC=N3`, for which the growth inhibition in assay [1] is 15.5%; in assay [6], 8.5%; in assay [3], 29.2%; in assay [4], 11.9%; in assay [5], -4.5%.

For the molecule `CC1OC(OC2CCC3(C=O)C4CCC5(C)C(C6=CC(=O)OC6)CCC5(O)C4CCC3(O)C2)C(O)C(O)C1O` (stereo unspecified), the growth inhibition in assay [2] is -8.35%; in assay [6], -5.65%; in assay [3] it was 13.5%; in assay [4], -9.15%; in assay [5], -4.3%.

Consider `N.N.N.N.O=N[O-].O=N[O-].[Cl-].[Co+3]`, for which the growth inhibition in assay [1] was 4.25%; in assay [6], 2.55%; in assay [3], 36.1%; in assay [4], 7.25%; in assay [5], 0.2%.

As for `C[Si](C)(C)CS(=O)[O-].[C-]#[O+].[C-]#[O+].[Fe+6].[c-]1[c-][c-][cH-][c-]1`, the growth inhibition in assay [1] was 0.1%; in assay [6], 20.7%; in assay [3] it was -12.2%; in assay [4], -3.85%; in assay [5], 6.65%.

For `CC(O)C[As](=O)(O)c1cccc(Cl)c1` (stereo unspecified), the growth inhibition in assay [1] was 2.05%; in assay [6], 10.3%; in assay [3], -0.7%; in assay [4], 37.5%; in assay [5], 39.5%.

Take `O=C1NC(=O)C(F)(n2cc(F)c(=O)[nH]c2=O)C(O)N1` (stereo unspecified): the growth inhibition in assay [1] was -47.8%; in assay [6], -10.2%; in assay [3], -40%; in assay [4] it was -13.4%; in assay [5], -54.9%.

For `CC1=C(C)C(=O)O[C@@H]([C@](C)(O)[C@]2(O)CC[C@@]3(O)[C@@H]4C[C@H]5O[C@]56CC=CC(=O)[C@]6(C)[C@H]4CC[C@]23C)C1`, the growth inhibition was 45.1% in assay [1]; 43.8% in assay [6]; 27.3% in assay [3]; 45.9% in assay [4]; 40.2% in assay [5].

Turning to `O=C(c1ccccc1)P(C(=O)c1ccccc1)C(=O)c1ccccc1`, the growth inhibition in assay [1] is 10.9%; in assay [6], 8.2%; in assay [3] it was -75.7%; in assay [4], -0.05%; in assay [5] it was -5.1%.

As for `[C-]#[O+].[C-]#[O+].[C-]#[O+].[C-]#[O+].[C-]#[O+].[CH3][Sn]([Cl])[c]1ccccc1.[Mn]`, the growth inhibition in assay [1] was 91.5% (active); in assay [6], 89.7% (active); in assay [3] it was 88.6% (active); in assay [4], 96% (active); in assay [5], 92.5% (active).

As to `c1ccc(N2CCN(c3ccccc3)CC2)cc1`, the growth inhibition in assay [1] was -31.7%; in assay [6], -1.15%; in assay [3] it was -57.5%; in assay [4] it was 37.8%; in assay [5] it was 13.8%.

As to `Cn1cc(C(=O)C[n+]2ccccc2)c2ccccc21`, the growth inhibition in assay [1] is -20.4%; in assay [6], -18.3%; in assay [3], 3.7%; in assay [4] it was -30.1%; in assay [5], -5.45%.

In the case of `CCP(c1ccccc1)c1ccccc1`, the growth inhibition in assay [2] was 12.4%; in assay [6], 13.1%; in assay [3], 0.95%; in assay [4] it was -40.8%; in assay [5] it was -12%.

Consider `Cc1ccc(P(=O)(O)O)cc1`, for which the growth inhibition in assay [1] was -10.9%; in assay [6], 12.1%; in assay [3] it was 2.6%; in assay [4], -2.2%; in assay [5], -14.8%.

Regarding `CCN(CC)[P+](C1=C(Cl)C(=O)C(Cl)=C(Cl)C1=O)(N(CC)CC)N(CC)CC`, the growth inhibition in assay [1] is 1.25%; in assay [6] it was -6.6%; in assay [3] it was -19.5%; in assay [4], 8.45%; in assay [5] it was -17.5%.

Consider `COc1ccc2c(c[n+](C)c3c4cc5c(cc4ccc23)OCO5)c1OC`, for which the growth inhibition in assay [1] was 0.2%; in assay [6] it was 5.6%; in assay [3] it was 14%; in assay [4], -6.5%; in assay [5], 0.6%.

Regarding `COC1OCC(N=[N+]=[N-])C(OC)C1O` (stereo unspecified), the growth inhibition is 18.8% in assay [1]; -3.1% in assay [6]; -19.2% in assay [3]; 5.65% in assay [4]; -1.8% in assay [5].

For `OCCNC1CCCCC1`, the growth inhibition in assay [1] is 5.15%; in assay [6], -13.8%; in assay [3], -1.8%; in assay [4], 3.55%; in assay [5], -16.1%.
